Screening results as filed in PubChem.
Mito fusion act – blocks mitochondrial division or promotes mitochondrial fusion. S. cerevisiae fusion-defective mutant growth rescue, CellTiterGlo 48 h. Potency, µM (highest dose often 46.1 µM), inactives show at the top dose growth rescue (activation), actives largely listed as activators. actives 0.23% (n = 320,000); note: % of control where 0% means no effect; nearly all actives have a fitted effect of over 45% in size
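Growth-rescue viability read-out: after 48 h at the non-permissive 37C in glycerol/ethanol YPEG, yeast mitochondrial fusion mutants are measured by CellTiterGlo luminescence; compounds (23 nl pinned per well) restoring growth score as division inhibitors or fusion activators.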
Abeta yeast res – compounds reversing amyloid beta toxicity in yeast. yeast expressing A-beta42, growth rescue, OD600, 48 h; response scale: 0% DMSO, 100% iron-clioquinol control. Potency, µM (series often up to 46.1 µM), hits mostly activators. actives 0.063% (n = 410,000). AID 1347071; note: nearly all actives have a fitted effect of over 55% in size
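Yeast A-beta toxicity model in growth medium with pinned compounds, 48 h at 30 C; growth read as absorbance at 600 nm. Normalized to FeCl3/clioquinol equimolar mix (positive) and DMSO (negative).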
TDP43 rescue – TDP-43 toxicity inhibition in yeast; TDP-43 expressing yeast growth rescue, BacTiter-Glo, 24 h; Potency, µM (series often up to 46.1 µM), without a hit: top-dose growth rescue (activation), hits mostly activators; actives 1.8% (n = 410,000); AID 652104; note: % of control where 0% means no effect; nearly all actives have a fitted effect of over 50% in size
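Galactose-induced TDP-43 yeast, OD600=0.02, compound pinned; 24 hr, 30 deg C; BacTiter-Glo luminescence for growth. Inhibitors of TDP-43 toxicity read as activators.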
aSyn yeast inh – inhibitors of alpha-synuclein toxicity in yeast. Yeast expressing alpha-synuclein, growth rescue, BacTiter-Glo, 24 h. Potency, µM (top dose mostly 46.1 µM), inactives show at the highest dose growth rescue (activation), actives largely listed as activators. actives 0.14% (n = 370,000). AID 652106; note: % of control where 0% means no effect; nearly all actives have a fitted effect of over 65% in size
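Galactose-induced alpha-syn yeast (OD600=0.02, raffinose-pregrown) + pinned cpd, 24 hr, 30 deg C; growth by BacTiter-Glo luminescence. Growth restoration scores as activation.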
GRP78 ERSR act – induces the endoplasmic reticulum stress response in human glioma cells | U87-MG GRP78 promoter luciferase reporter, 16 h | Potency, µM, for inactives: at the highest dose activation, most hits filed as activators | actives 0.02% (n = 420,000) | AID 602332; note: series mostly up to about 76 µM; % of control where 0% means no effect; nearly all actives have a fitted effect of over 35% in size
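Stably transfected U87-MG glioma cells carrying a GRP78-based luciferase sensor; 16 h compound incubation. Luminescence end-point read 10 min after Bright-Glo addition at room temperature.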
AT treatment – potential ataxia-telangiectasia treatment | actives 0.19% (n = 320,000) | AID 485349 | F2112 A-T fibroblasts, KAP-1 phosphorylation AlphaLISA; neocarzinostatin DNA damage 30 min before lysis | Potency, µM (doses to about 57.5 µM), inactives show at the highest dose activation, usual class: activators; note: % of control where 0% means no effect; nearly all actives have a fitted effect of over 45% in size
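ATM-like activity read as KAP-1 phosphorylation via AlphaLISA donor/acceptor antibody pairs after lysis and 6 hr at 25C. Cells were ATM-null patient fibroblasts (F2112, hTERT), dosed 60 min, then exposed to the DSB inducer NCS for 30 min.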
* hit, by the source's call; i = inactive; ? = inconclusive; / = no result given; [ ] = remark or other dose. An excerpt weighted towards active compounds, which were near 2.1% of everything screened. Calls come from the whole dose curve; as a rule, active = well fitted curve in the direction sought with a large enough effect; inconclusive = small, poorly fitted or top-dose-only effect, or another doubt; inactive = no such curve, though single readings can be large; an effect the other way counts as inactive or inconclusive. Potency is the fitted concentration of half-maximal effect.

SMILES	Mito fusion act	Abeta yeast res	TDP43 rescue	aSyn yeast inh	GRP78 ERSR act	AT treatment
Cn1cnc([N+](=O)[O-])c1S(=O)(=O)Oc1ccccc1	/	i	13µM*	-6%	-15%	/
Cc1cccn2c(=O)c3cc(C(=O)N4CCCCC4)sc3nc12	15%	i	11µM*	-1%	6%	7%
CCNC(=O)c1ccc2c(c1)sc1nc(-c3cccc(OC)c3)cn12	/	i	16µM*	/	-3%	/
CCn1cc(C(=O)N2CCN(c3ccccc3OC)CC2)c(=O)c2cc(S(=O)(=O)N3CCCCC3)ccc21	/	i	-12%	/	-4%	/
COc1ccc(-c2nc(NC(=O)c3[nH]c(C)c(C(C)=O)c3C)sc2C)cc1	1%	i	35µM*	9%	-5%	-9%
COC(=O)c1ccccc1-c1cc(C)cc2c1OC(CNC(=O)c1occc1C)C2 (stereo unspecified)	/	/	/	/	4%	/
O=C(NCCN1CCOCC1)c1cnn(-c2nccc(-c3cc4ccccc4o3)n2)c1C1CC1	/	/	/	/	-4%	/
CC(C)(C)c1ccc(S(=O)(=O)Nc2ccc(C(O)(C(F)(F)F)C(F)(F)F)cc2)cc1	/	?	35µM*	-25%	-9%	/
O/N=C(\c1ccc(Cl)cc1)c1ncc(C(F)(F)F)cc1Cl	8%	i	13µM*	-16%	-8%	/
COc1ccc(OC)c(NC(=O)c2nc(S(=O)(=O)Cc3ccccc3F)ncc2Cl)c1	/	/	/	-7%	-3%	/
O=C(Nc1nnc(C2CC2)o1)c1ccc(S(=O)(=O)N2CCCc3ccccc32)cc1	-2%	?	18µM*	?	-4%	0%
CCc1ccc2nc(N(Cc3cccnc3)C(=O)Cc3ccccc3)sc2c1	/	i	28µM*	/	-4%	/
NNc1ncnc2scc(-c3ccc(Cl)cc3)c12	6%	i	16µM*	14%	0%	0%
C[C@@H]1Cc2[nH][nH]c(=O)c2[C@H](c2ccc(Cl)cc2)O1	/	i	29%	0%	/	/
CCCCN=C1NN=C(c2ccc(C)c(C)c2)CS1	-7%	i	14µM*	-3%	-2%	-4%
CCCCCCCSc1nsc(N)n1	?	i	13µM*	-15%	-4%	-2%
O=C(COc1ccc(Cl)cc1)NCC(c1ccco1)S(=O)(=O)c1ccccc1 (stereo unspecified)	/	i	6%	/	-2%	/
CCCCn1nc(NC(=O)CC)c2cc3cc(OC)ccc3nc21	?	i	11µM*	0%	3%	?
N/C(=N\OC(=O)C1CCCCC1)c1cccc(Br)c1	-1%	i	-45%	-36%	3%	1%
C=CCNc1nc(Cl)nc(NC2CCCCC2)n1	-1%	i	16µM*	-17%	-1%	-10%
CCN(CC)S(=O)(=O)c1ccc2c(c1)N(CC(=O)N(C)Cc1ccccc1)C(=O)CO2	/	i	-1%	/	-3%	/
O=C(c1ccoc1)N1CCN(c2cc(-c3ccncc3)nc3cc(-c4cccc(Cl)c4)nn23)CC1	/	i	?	-3%	-3%	/
COc1ccc(N2CCN(C(=O)c3ccc(SC)cc3OC)CC2)cc1	0%	i	-13%	2%	-2%	1%
COc1ccc(N2C(=O)CC(Sc3n[nH]c(-c4ccccc4)n3)C2=O)cc1 (stereo unspecified)	0%	i	2µM*	-8%	-5%	-6%
CCOC(=O)C1CCCN(C(=O)c2cnn(-c3ncc4c(n3)-c3ccccc3CCC4)c2C2CC2)C1 (stereo unspecified)	/	/	/	/	0%	/
SMILES	Mito fusion act	Abeta yeast res	TDP43 rescue	aSyn yeast inh	GRP78 ERSR act	AT treatment
CC(=O)NC(C)(c1ccccc1)c1nc(-c2csc3ccccc23)cs1 (stereo unspecified)	/	i	35µM*	7%	-5%	/
c1ccc(CN2CCN(c3nc4ccccc4n4cnnc34)CC2)cc1	2%	i	3%	-3%	-6%	12%
COc1ccc(C(=O)C(=O)N2CCC(c3ccccc3)CC2)cn1	/	i	27%	16µM*	/	/
Oc1ccc(Cl)cc1CN1CCOc2c(O)cc(-c3nc4ccccc4s3)cc2C1	/	/	/	/	-9%	/
CN(C)C(=O)/N=N/C(=O)N(C)C	-43%	/	/	8%	-1%	/
O=C1C2C3CCC(C3)C2C(=O)N1CNc1ccccc1 (stereo unspecified)	-7%	i	?	4%	-8%	4%
COc1ccccc1C(=O)Oc1c(Sc2ccccc2)c(C)nn1-c1ccccc1	/	i	21%	/	-6%	/
CC(C)c1ccc(Nc2c(-c3ccccc3O)nc3cnccn23)cc1	/	i	25µM*	/	?	/
CCOc1ccc(N2C(=O)CC(N(C)Cc3ccccc3)C2=O)cc1 (stereo unspecified)	8%	i	18µM*	7%	1%	-1%
CCn1c(-c2ccccc2)c(C(=O)CCl)c2ccccc21	7%	i	0%	11µM*	-1%	5%
CC(=O)N(Cc1ccc2c(c1)OCO2)Cc1cc2ccc(C)cc2nc1-c1cccc(C)c1	/	/	/	/	-6%	/
Cc1cccc(Cn2c(-c3cccc(Br)c3)nc3ccccc32)c1	/	i	14µM*	/	-1%	/
CCOc1ccccc1C(=O)Nc1ccccc1O	7%	i	14µM*	-12%	-1%	-3%
O=C(Nc1ncc2c(n1)-c1ccccc1CC2)c1cccs1	1%	i	?	-12%	6%	7%
Cc1cccc(/C(N)=N/OC(=O)c2cccc3ccccc23)c1	-4%	/	/	/	/	17%
COc1cc(F)c(C2=CC(=O)C[C@H](c3ccc4c(c3)OCO4)C2)cc1F	11%	i	13µM*	-2%	-5%	4%
COC(=O)CNc1nc(Cl)nc(NC2CCCCC2)n1	3%	i	12%	-7%	-1%	-7%
CCOC(=O)Cn1cc(C(=O)c2ccco2)c2ccccc21	0%	i	18µM*	-3%	-1%	5%
CCOC(=O)N1CCN(Cc2ccc3c(c2)CN(C(=O)c2noc4c2CCCC4)CCO3)CC1	/	/	/	/	-6%	/
COc1ccc(C(=O)NCC2Cc3c(F)ccc(-c4nc(C)cnc4C)c3O2)cc1F (stereo unspecified)	/	/	/	/	-5%	/
COc1cc2c(cc1OC)CN(C(=O)c1cccc([N+](=O)[O-])c1)CC2	-4%	i	22µM*	?	-3%	-12%
CCOC(=O)c1sc(Nc2ccccc2Cl)nc1C	2%	i	20µM*	-3%	10%	14%
